Experimental data from PubChem BioAssay (Tox21).
Results filed as inconclusive are left out. Calls of active or inactive are those of the source. Unless noted, calls follow the shape of the dose curve; as a rule, active = well fitted curve in the direction sought with a large enough effect in the repeat runs; inconclusive = weak or mixed curves; inactive = no such curve, though single readings can be large; an effect the other way counts as inactive or inconclusive.

Legend:
[1] = qHTS assay to identify small molecule antagonists of the estrogen related receptor (ERR) signaling pathway from Tox21 library - cell viability counter screen (AID 1224834); also: nearly all actives have a fitted effect of over 30% in size
Method in brief: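 CellTiter-Fluor fluorescence, read after 30 min at 37 C, measures viability of ERR cells. Cells plated at 2,000/well and incubated 6 h before pin-tool compound addition, then exposed 17.5 hours at 37 C.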

[2] = target: Luciferin 4-monooxygenase (Photinus pyralis) (UniProt P08659); assay: qHTS assay to identify small molecule inhibitors of firefly luciferase (AID 1224835); also: nearly all actives have a fitted effect of over 25% in size
Sequence of Luciferin 4-monooxygenase (Photinus pyralis) (P08659 whole entry, looked up): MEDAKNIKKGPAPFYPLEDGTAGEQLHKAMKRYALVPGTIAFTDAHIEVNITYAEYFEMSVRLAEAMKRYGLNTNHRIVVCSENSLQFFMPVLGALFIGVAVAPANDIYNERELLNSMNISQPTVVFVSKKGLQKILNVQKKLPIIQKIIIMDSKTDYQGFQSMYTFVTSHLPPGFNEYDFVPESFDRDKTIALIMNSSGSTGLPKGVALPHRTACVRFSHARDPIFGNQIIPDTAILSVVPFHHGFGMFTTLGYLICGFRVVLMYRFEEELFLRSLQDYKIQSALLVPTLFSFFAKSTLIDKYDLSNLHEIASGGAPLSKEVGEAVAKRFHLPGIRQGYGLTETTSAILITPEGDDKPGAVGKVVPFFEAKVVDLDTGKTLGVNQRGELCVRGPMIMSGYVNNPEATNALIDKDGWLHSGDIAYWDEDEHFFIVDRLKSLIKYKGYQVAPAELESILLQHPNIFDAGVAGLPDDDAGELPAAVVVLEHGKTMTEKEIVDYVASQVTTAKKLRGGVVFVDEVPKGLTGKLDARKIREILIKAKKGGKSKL
Method in brief: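 Quantitative HTS format; KM concentrations of both substrates. Purified P. pyralis FLuc activity quantified from luminescence images.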

[3] = qHTS assay to identify small molecule agonists of the constitutive androstane receptor (CAR) signaling pathway - cell viability counter screen (AID 1224836); also: nearly all actives have a fitted effect of over 45% in size
Method in brief: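 HepG2 cells stably carrying hCAR and a CYP2B6-2.2kb reporter were plated 4 h, then given compounds at 15 concentrations plus PK11195 (final 0.75 uM). After 23 h at 37 C, viability was read by CellTiter-Fluor fluorescence.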

[4] = qHTS assay to identify small molecule antagonists of the constitutive androstane receptor (CAR) signaling pathway - cell viability counter screen (AID 1224837); also: nearly all actives have a fitted effect of over 45% in size
Method in brief: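 Cytotoxicity counter-screen: CellTiter-Fluor fluorescence after 23 h compound exposure (15-point qHTS) in double-stable HepG2-CYP2B6-hCAR cells, with 50 nM CITCO added.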

[5] = target: Nuclear receptor subfamily 1 group I member 3 (Homo sapiens) (UniProt Q14994); assay: qHTS assay to identify small molecule antagonists of the constitutive androstane receptor (CAR) signaling pathway (AID 1224838); also: nearly all actives have a fitted effect of over 40% in size
Sequence of Nuclear receptor subfamily 1 group I member 3 (Homo sapiens) (Q14994 whole entry, looked up): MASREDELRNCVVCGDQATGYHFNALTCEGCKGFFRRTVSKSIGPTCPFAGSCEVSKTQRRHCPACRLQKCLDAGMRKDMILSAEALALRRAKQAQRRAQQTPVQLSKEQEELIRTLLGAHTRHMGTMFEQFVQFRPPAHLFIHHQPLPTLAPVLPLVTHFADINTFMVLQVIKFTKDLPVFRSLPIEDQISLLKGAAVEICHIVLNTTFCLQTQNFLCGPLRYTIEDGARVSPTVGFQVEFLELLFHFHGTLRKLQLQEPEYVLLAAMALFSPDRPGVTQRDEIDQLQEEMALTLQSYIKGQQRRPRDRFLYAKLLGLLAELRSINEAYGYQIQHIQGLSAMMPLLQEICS
Method in brief: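 Antagonism measured as luciferase signal (ONE-Glo, 30 min, room temperature) in CAR-stimulated cells: HepG2-CYP2B6-hCAR double-stable line exposed 24 hr at 37 C to compound in a 15-point series plus 50 nM CITCO.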

[6] = target: Nuclear receptor subfamily 1 group I member 3 (Homo sapiens) (UniProt Q14994); assay: qHTS assay to identify small molecule agonists of the constitutive androstane receptor (CAR) signaling pathway (AID 1224839);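 also: HepG2 cells stably carrying human CAR and a CYP2B6 luciferase reporter; nearly all actives have a fitted effect of over 15% in size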
Method in brief: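 HepG2 cells stably expressing hCAR and a CYP2B6-2.2kb luciferase reporter were treated with compounds at 15 concentrations plus 0.75 uM PK11195 (final) for 24 h at 37 C; luminescence was read after ONE-Glo addition.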

[7] = qHTS assay to identify small molecule antagonists of the estrogen related receptor signaling pathway with the pleiotropic PPARgamma coactivator (PGC) from Tox21 10K library - cell viability counter screen (AID 1224840; active = well fitted cell-killing curve with a large enough effect in the repeat runs, not every such curve was filed as active; also: nearly all actives have a fitted effect of over 40% in size)
Method in brief: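 Counter-screen for cytotoxicity: after 17.5 h compound exposure at 37 C, CellTiter-Fluor reagent added to PGC/ERR cells for 30 min and fluorescence read. Cells were seeded at 2,000 per well 6 h before dosing.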

[8] = qHTS assay to identify small molecule antagonists of the estrogen related receptor signaling pathway with the pleiotropic PPARgamma coactivator (PGC) from Tox21 10K library (AID 1224841; call rule not given here; also: actives are mostly falling curves and most rising ones were filed inactive; nearly all actives have a fitted effect of over 50% in size)
Method in brief: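 Luminescence (One-Glo, 30 min at room temperature) after 18 h compound treatment at 37 C of PGC/ERR reporter cells plated at 2,000 cells/well and settled 6 h beforehand.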

[9] = qHTS assay to identify small molecule agonists of the estrogen related receptor signaling pathway with the pleiotropic PPARgamma coactivator (PGC) from Tox21 10K library (AID 1224842); also: nearly all actives have a fitted effect of over 15% in size
Method in brief: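 PGC/ERR reporter cells (NTP line) were seeded 2,000 per well, rested 6 h at 37 C/5% CO2, then pin-dosed with compounds in DMSO for 18 h at 37 C; luciferase read by One-Glo luminescence after 30 min at room temperature.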

[10] = qHTS assay to identify small molecule agonists of the hypoxia (HIF-1) signaling pathway - cell viability counter screen (AID 1224844; calls by dose curve; also: nearly all actives have a fitted effect of over 50% in size)
Method in brief: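 Cytotoxicity measured by CellTiter-Glo ATP luminescence in the wells also read for beta-lactamase signal. Cells were HRE-bla ME-180 (2,000/well, 0.5% dialyzed FBS), exposed to compounds for 17 h at 37C.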

[11] = qHTS assay to identify small molecule agonists of H2AX (AID 1224845; active = well fitted activation curve with a large enough effect in the signal ratio in the repeat runs, not every such curve was filed as active; the % refers to the signal ratio)
Method in brief: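 Wild-type CHO-K1 cells plated overnight, then exposed 3 hr at 37C to compounds at 15 concentrations (0.76% DMSO). Lysed, then HTRF anti-pH2AX(S139)-cryptate/anti-H2AX-d2 detection after 24 hr at room temperature; emissions 665 and 620 nm.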

[12] = qHTS assay to identify small molecule agonists of the hypoxia (HIF-1) signaling pathway (AID 1224846; active = well fitted activation curve with a large enough effect in the signal ratio in the repeat runs, not every such curve was filed as active; the % refers to the signal ratio)
Method in brief: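 Compounds added to ME-180 cells carrying hypoxia-response-element beta-lactamase reporter (0.5% dialyzed FBS, 5 h preplating), 17 h at 37C; agonist activity detected by CCF4-AM B/G FRET read-out.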

[13] = qHTS assay to identify small molecule agonists of H2AX - cell viability counter screen (AID 1224847; calls by dose curve; also: top concentration of the series differs between compounds; nearly all actives have a fitted effect of over 30% in size)
Method in brief: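 Wild-type CHO-K1 cells (10% FBS medium) were plated overnight at 37C, exposed to compounds at 15 concentrations for 3 hr at 37C (0.76% DMSO final), and viability was read as CellTiter-Glo luminescence after 30 min at room temperature.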

[14] = qHTS assay to identify small molecule antagonists of the estrogen related receptor (ERR) signaling pathway from Tox21 library (AID 1224848); also: nearly all actives have a fitted effect of over 50% in size
Method in brief: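 Tox21 10K compounds in DMSO tested for ERR pathway antagonism in NTP's ERR cell line; 18 h, 37 C exposure; ONE-Glo luminescence.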

[15] = qHTS assay to identify small molecule agonists of the estrogen related receptor (ERR) signaling pathway from Tox21 library (AID 1224849; calls by dose curve; also: nearly all actives have a fitted effect of over 15% in size); settings: ERR reporter cell line, ONE-Glo luciferase, 18 h; at 92.4 µM (top of the series) unless noted
Method in brief: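 Luminescent agonist read-out (One-Glo, 30-minute room-temperature incubation) following 18-hour compound treatment at 37 C of the ERR cell line, which had been plated 6 hours before dosing.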

[16] = qHTS RealTime-Glo MT Cell Viability Assay in HepG2 cells - 24 hour (AID 1224867); also: nearly all actives have a fitted effect of over 50% in size
Method in brief: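 HepG2 cells were seeded at 600 cells/well together with NanoLuc luciferase and a cell-permeant prosubstrate, preincubated 5 h at 37 C/5% CO2, then pin-dosed with compounds in DMSO. Nonlytic luminescence from viable cells was read at each time point.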

[17] = qHTS RealTime-Glo MT Cell Viability Assay in HEK293 cells - 32 hour (AID 1224868)
Method in brief: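 HEK293 cells were seeded at 600 cells/well together with NanoLuc luciferase and cell-permeant prosubstrate, preincubated 5 h at 37 C/5% CO2, then given compound in DMSO by pintool. Luminescence from viable-cell prosubstrate reduction was read repeatedly over 40 h.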

[18] = A CellTox Green Cytotoxicity Assay to monitor cytotoxicity in HEK293 cells - 0 hour (AID 1224869); also: nearly all actives have a fitted effect of over 50% in size
Method in brief: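 Fluorescence from a DNA-binding dye excluded by viable cells was measured repeatedly in the same HEK293 wells (600 cells/well) during continuous compound exposure at 37 C. Each assay gives one read point: 0, 8, 16, 24, 32 or 40 h.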

[19] = target: Thyrotropin receptor (Homo sapiens) (UniProt P16473); assay: qHTS assay to identify small molecule agonists of the thyroid stimulating hormone receptor (TSHR) signaling pathway (AID 1224843; calls by dose curve; also: nearly all actives have a fitted effect of over 45% in size)
Sequence of Thyrotropin receptor (Homo sapiens) (P16473 whole entry, looked up): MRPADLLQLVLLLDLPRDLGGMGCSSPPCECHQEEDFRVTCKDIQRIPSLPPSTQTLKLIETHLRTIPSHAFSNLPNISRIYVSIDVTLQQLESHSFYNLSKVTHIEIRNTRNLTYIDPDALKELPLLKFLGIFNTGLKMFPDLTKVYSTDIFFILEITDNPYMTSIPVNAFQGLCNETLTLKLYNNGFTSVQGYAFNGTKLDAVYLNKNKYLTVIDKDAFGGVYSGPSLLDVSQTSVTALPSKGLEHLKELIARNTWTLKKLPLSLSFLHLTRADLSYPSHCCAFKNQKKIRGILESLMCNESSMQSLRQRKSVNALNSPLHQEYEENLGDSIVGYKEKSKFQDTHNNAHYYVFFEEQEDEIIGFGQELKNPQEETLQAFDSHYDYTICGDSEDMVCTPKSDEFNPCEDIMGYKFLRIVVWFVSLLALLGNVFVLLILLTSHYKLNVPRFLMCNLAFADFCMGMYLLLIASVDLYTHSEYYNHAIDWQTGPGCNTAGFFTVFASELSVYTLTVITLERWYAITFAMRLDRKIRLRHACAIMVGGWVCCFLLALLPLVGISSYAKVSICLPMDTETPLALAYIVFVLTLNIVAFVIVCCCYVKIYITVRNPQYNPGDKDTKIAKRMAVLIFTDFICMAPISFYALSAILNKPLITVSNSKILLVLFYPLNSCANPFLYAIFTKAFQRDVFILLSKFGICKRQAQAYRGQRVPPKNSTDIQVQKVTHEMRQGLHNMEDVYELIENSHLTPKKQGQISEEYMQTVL
Method in brief: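 Using 15 concentrations per compound in triplicate, cAMP production was monitored in TSHR-HEK293 cells after 30 min compound incubation at RT; HTRF reagents followed, with fluorescence intensity recorded after 1 h.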
% is scaled to controls: 0 for no effect and ±100 for the full control effect.

CCN(CC)C1CCCCC1
inactive: Potency [1] | Potency [2] | Potency [3] | Potency [4] | Potency [5] | Potency [6] | Potency [7] | Potency [8] | Potency [9] | Potency [10] | outcome [11] | outcome [12] | Potency [13] | Potency [14] | activity change, positive = activation [15] 0.2% | Potency [16] | Potency [17] | outcome [18]

C=CC=O
inactive: Potency [1] | Potency [2] | Potency [3] | Potency [4] | Potency [5] | Potency [6] | Potency [7] | Potency [19] | Potency [10] | outcome [11] | outcome [12] | Potency [13] | Potency [16] | outcome [18]

CCCOc1nn(C(=O)NS(=O)(=O)c2ccccc2C(=O)OC)c(=O)n1C
inactive: Potency [1] | Potency [2] | Potency [3] | Potency [4] | Potency [5] | Potency [6] | Potency [7] | Potency [19] | Potency [10] | outcome [11] | outcome [12] | Potency [16] | Potency [17] | outcome [18]

ClCCCCl
inactive: Potency [1] | Potency [2] | Potency [3] | Potency [4] | Potency [5] | Potency [6] | Potency [7] | Potency [19] | Potency [10] | outcome [11] | outcome [12] | Potency [13] | Potency [16] | outcome [18]

CCN(CCO)CCO
inactive: Potency [1] | Potency [2] | Potency [3] | Potency [4] | Potency [5] | Potency [6] | Potency [7] | Potency [19] | Potency [10] | outcome [11] | Potency [13] | Potency [16] | Potency [17] | outcome [18]

Cc1cc(OC(=O)N(C)C)nn1C(=O)N(C)C
inactive: Potency [1] | Potency [2] | Potency [3] | Potency [4] | Potency [5] | Potency [6] | Potency [7] | Potency [19] | Potency [10] | outcome [11] | outcome [12] | Potency [13] | Potency [16] | Potency [17] | outcome [18]

[O-][Br+2]([O-])O
inactive: Potency [1] | Potency [2] | Potency [3] | Potency [4] | Potency [5] | Potency [6] | Potency [7] | Potency [19] | Potency [10] | outcome [11] | outcome [12] | Potency [13] | Potency [16] | Potency [17] | outcome [18]

N=C(N)[Se]
inactive: Potency [1] | Potency [2] | Potency [3] | Potency [4] | Potency [5] | Potency [6] | Potency [7] | Potency [19] | Potency [10] | outcome [11] | outcome [12] | Potency [16] | Potency [17] | outcome [18]

O=C(O)C(Br)(Br)Br
inactive: Potency [1] | Potency [2] | Potency [3] | Potency [4] | Potency [5] | Potency [6] | Potency [7] | Potency [8] | Potency [9] | Potency [19] | outcome [11] | outcome [12] | Potency [13] | Potency [14] | activity change, positive = activation [15] 0.595% | Potency [16] | Potency [17] | outcome [18]
